# PubChem BioAssay (NCI)
# This is part of a sample that, as a whole, favours compounds with a hit. Of some 83,000 tested, about 20% had one in any assay.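 Activity criterion: percent growth below 10, measured after cells in 96-well plates were exposed to a single compound concentration for 48 hours.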 Active and inactive are the calls of the source.
# Tested on: SR leukemia
# Experiment: NCI-60 one-dose screen, 48 h (100 = growth as untreated, 0 = no growth, -100 = all killed)
# Conditions: 10 µM
row,Structure (SMILES),growth
1,CCCCOC(OCCCC)c1ccccc1,103% (inactive)
2,O=C(O)c1cccc([N+](=O)[O-])c1O,94.4% (inactive)
3,O=C1c2ccccc2C(=O)N1OCc1ccccc1,93.4% (inactive)
4,C[C@@H](c1ccccc1)[C@@H](C(=O)O)c1ccccc1,105% (inactive)
5,CC1=CC(C)(C)NC(=S)N1c1ccc(S(=O)(=O)O)c2cccc(S(=O)(=O)O)c12,109% (inactive)
6,CC(=O)OC(OC(C)=O)C1CCCO1 (centres undefined),135% (inactive)
7,c1ccc2c(N3CCCCC3)ncnc2c1,105% (inactive)
8,S=c1nn[nH]c2ccccc12,92.2% (inactive)
9,O=[N+]([O-])c1ccc(Sc2ccncn2)c([N+](=O)[O-])c1,30.6% (inactive)
10,O=c1[nH]c(O)c(/C=C2/C=Nc3ccccc32)[nH]1,76.3% (inactive)
11,CC1OC(Oc2c(-c3ccc(O)c(O)c3)oc3cc(O)cc(O)c3c2=O)C(O)C(O)C1O (centres undefined),106% (inactive)
12,Cc1ccc(O)c(C(=O)c2ccccc2)c1,113% (inactive)
13,OCC1OC(OC2C(O)C(CO)OC2(CO)OC2OC(CO)C(O)C(O)C2O)C(O)C(O)C1O (centres undefined),106% (inactive)
14,C[N+](C)(C)C(=O)c1ccccc1,102% (inactive)
15,O=[N+]([O-])c1ccc(Cl)c(S(=O)(=O)O)c1,89.2% (inactive)
16,Cc1cc2ccccc2c(O)c1C#N,108% (inactive)
17,COc1ncnc2c1cnn2C,82.6% (inactive)
18,NC(C(=O)O)c1ccc([N+](=O)[O-])cc1 (centres undefined),113% (inactive)
19,CC(O)COc1ccc(-c2ccccc2)cc1 (centres undefined),94.4% (inactive)
20,C1CNC(C2=NCCN2)=N1,96.1% (inactive)

row,Structure (SMILES),growth
1,CN(C)C(C)(C)CC(C)(C)C,93.5% (inactive)
2,O=[N+]([O-])c1ccc(S(=O)(=O)NN=C2CCCCC2)cc1,96.9% (inactive)
3,C[C@]12CC[C@@H]3c4ccc(OCC(=O)O)cc4CC[C@H]3[C@@H]1CCC2=O,88.5% (inactive)
4,Nc1ncnc2[nH]ncc12,26.1% (inactive)
5,CCCNc1ccc(C2=NCCCN2)cc1,96.9% (inactive)
6,O=C(N/N=C/c1ccccc1O)Nc1nn[nH]n1,102% (inactive)
7,Cc1ccc(CCCC(=O)O)c(C)c1,96.7% (inactive)
8,CC(=O)c1cc2c(cc1F)C(C)(C)CCC2(C)C,92.5% (inactive)
9,CN(c1ccccc1)c1ncnc2c1ncn2C,98.2% (inactive)
10,CCCCC1(CC)COC(CCC)OC1 (centres undefined),106% (inactive)
11,COc1cc2c3cc1Oc1c(OC)c(OC)cc4c1C(Cc1ccc(O)c(c1)Oc1ccc(cc1)CC3N(C)CC2)N(C)CC4 (centres undefined),-1.66% (active)
12,CCC(C#N)(CC)c1ccccc1,108% (inactive)
13,FC(F)(F)c1ccc2c(c1)N(CCCN1CCN(C3CC3)CC1)c1ccccc1S2,7.62% (active)
14,CC1NC(=O)NC1CCCCCC(=O)O (centres undefined),118% (inactive)
15,COS(=O)(=O)c1ccc(Br)cc1,135% (inactive)
16,O=[N+]([O-])c1cccc(N=Nc2ccc(O)cc2O)c1,43.1% (inactive)
17,Cc1cc(OCCO)cc(C)c1Cl,124% (inactive)
18,Cc1cc(O)ccc1O,104% (inactive)
19,CCOc1ccc(Br)cc1/C=N\N=C\c1cc(Br)ccc1OCC,92.4% (inactive)
